Screens (PubChem)
HRas wt GTP bind – human HRas wildtype GTP binding, change in either direction. GTP binding activity, % at 10 µM. 0.14% of 190,000 active. GST-Ras wt beads, Bodipy-FL-GTP binding, flow cytometry; actives lie on both sides. P01112;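 active = GTP binding activity at least 20% away from the 100% baseline, either lowered as inhibitor or raised as activator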;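 note: 0% = unlabeled GTP competition control and 100% = no-compound control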
Target sequence (P01112 whole entry, looked up): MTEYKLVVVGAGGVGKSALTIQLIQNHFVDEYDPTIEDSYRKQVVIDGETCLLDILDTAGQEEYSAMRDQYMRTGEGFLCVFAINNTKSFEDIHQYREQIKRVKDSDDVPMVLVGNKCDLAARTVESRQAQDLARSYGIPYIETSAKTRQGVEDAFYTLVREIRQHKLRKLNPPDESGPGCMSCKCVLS
Cdc42 wt GTP – modulators (inhibitors or activators) of GTP binding to human Cdc42 wildtype; P60953; GST-Cdc42 beads, Bodipy-GTP binding, flow cytometry; actives lie on both sides; percent activity (GTP binding), % at 10 µM; 0.2% of 190,000 active; AID 761;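 active = percent activity GTP binding at least 20 points away from the 100% baseline, either down as inhibitor or up as activator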;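 note: median bead fluorescence of bound Bodipy-FL-GTP at 100 nM; 0% = excess unlabeled GTP control and 100% = no compound control; below 100% means less GTP binding so inhibitor and above means activator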
Target sequence (P60953 whole entry, looked up): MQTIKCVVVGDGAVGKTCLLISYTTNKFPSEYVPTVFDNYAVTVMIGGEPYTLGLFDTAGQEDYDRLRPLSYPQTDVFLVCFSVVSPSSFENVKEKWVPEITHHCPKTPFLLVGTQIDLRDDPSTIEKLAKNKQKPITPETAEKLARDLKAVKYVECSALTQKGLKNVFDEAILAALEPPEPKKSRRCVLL
Rab2A wt mod – changes GTP binding to wildtype dog Rab2A, up or down; GST-Rab2 wt beads, Bodipy-GTP binding, flow cytometry; GTP binding activity, % at 10 µM; 0.19% of 190,000 active; AID 760;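 active = GTP binding activity at least 20 points away from 100%, either lowered or raised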;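 note: 0% = beads with excess unlabeled GTP and 100% = no-compound control corrected for plate trend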
Rac1 wt modul – modulators of human Rac1 wildtype GTP binding; P63000; GST-Rac1 beads, fluorescent GTP binding, flow cytometry; actives lie on both sides; 0 = cold GTP competed, 100 = untreated; GTP binding activity (% of control), % at 10 µM; 0.27% of 190,000 active;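 active = GTP binding activity at least 20 points away from the 100% control level, either lower or higher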
Rac1 mut GTP – human Rac1 activated mutant GTP binding change; P63000; GST-Rac1 activated beads, fluorescent GTP binding, flow cytometry; actives lie on both sides; 100% means binding = to untreated wells; percent activity (GTP binding), % at 10 µM; 0.11% of 190,000 active; AID 764;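 active = GTP binding at least 20 percentage points away from the 100% baseline, in either direction, so actives lie on both sides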
Rab7 wt GTP bind – dog Rab7 wildtype GTP binding, inhibitors and activators | GST-Rab7 beads, fluorescent GTP binding, flow cytometry; actives lie on both sides; untreated = 100%, excess cold GTP = 0% | GTP binding activity (percent of control), % at 10 µM | 0.055% of 190,000 active;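 active = fluorescent GTP binding to Rab7 beads changed by at least 20 points from the 100% baseline, either direction, mostly lower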;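 note: median green fluorescence of bound Bodipy-FL-GTP per Rab7 bead population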
* hit, by the source's call; [ ] = dose if it differs, or a comment. Sampled rows, rich in hits. Any-hit rate of the full collection: about 0.4%.

SMILES	HRas wt GTP bind	Cdc42 wt GTP	Rab2A wt mod	Rac1 wt modul	Rac1 mut GTP	Rab7 wt GTP bind
Cc1cc(C(=O)Cn2nc(C(=O)O)c3ccccc3c2=O)c(C)n1-c1ccc(OC(F)F)cc1	82.0	79.0*	80.0	90.0	83.0	90.0
O=c1c2ccccc2nc2c3ccccc3cnn12	77.0*	78.0*	77.0*	65.0*	83.0	83.0
CC(=O)Nc1ccc(Nc2nc(C)c([N+](=O)[O-])c(Nc3ccccc3)n2)cc1	99.0	99.0	99.0	105.0	101.0	99.0
COc1ccccc1CC(=O)NCCc1ccc(S(N)(=O)=O)cc1	103.0	108.0	103.0	111.0	102.0	100.0
Cc1cc(C)nc(NS(=O)(=O)c2ccc(N/C=C/C(=O)c3ccc(Cl)cc3)cc2)n1	98.0	99.0	98.0	99.0	99.0	100.0
O=C(COc1ccccc1/C=C\c1[nH]c(=O)[nH]c(=O)c1[N+](=O)[O-])Nc1ccccc1	79.0*	73.0*	77.0*	79.0*	77.0*	95.0
Cc1cccc2sc(NNC(=O)c3cc(=O)c4ccccc4o3)nc12	84.0	77.0*	83.0	81.0	74.0*	97.0
CN(C)S(=O)(=O)c1cc(NC(=O)CN2CCN(c3ccccc3F)CC2)ccc1Cl	98.0	93.0	101.0	99.0	93.0	105.0
COc1cc(/C=N/NC(=O)CN(Cc2ccccc2)S(=O)(=O)c2ccc3c(c2)OCCO3)ccc1O	81.0	89.0	78.0*	78.0*	88.0	90.0
COC(=O)c1ccccc1NC(=O)CSCC(=O)Nc1ccccc1OC	95.0	99.0	95.0	96.0	97.0	76.0*
COc1ccc(C(=O)/C=C/Nc2ccc(S(=O)(=O)Nc3nc(C)cc(C)n3)cc2)cc1OC	91.0	89.0	88.0	79.0*	87.0	92.0
N/C(Cn1cncn1)=N\NC(=O)C(=O)Nc1cccc(C(F)(F)F)c1	95.0	94.0	97.0	101.0	95.0	105.0
CC(=O)Nc1ccc(C(=S)NCCCO)cc1	97.0	98.0	96.0	98.0	99.0	95.0
CCn1c(CNc2cccc(C(F)(F)F)c2)n[nH]c1=S	100.0	98.0	101.0	104.0	98.0	102.0
CCn1cc(C(=O)O)c(=O)c2cc(F)c(N/N=C/c3ccccc3)cc21	84.0	89.0	83.0	76.0*	88.0	89.0
O=c1c2ccccc2nc2c3ccccc3c(NCc3ccco3)nn12	68.0*	67.0*	66.0*	77.0*	81.0	88.0
O=c1nc2c(O)cccn2c2c1c(=O)[nH]c1ccccc12	59.0*	70.0*	62.0*	61.0*	77.0*	81.0
COc1cc(NS(=O)(=O)c2ccc(NC(=O)/C=C/c3cccc([N+](=O)[O-])c3)cc2)ncn1	86.0	83.0	86.0	79.0*	86.0	90.0
O=C(NCc1cccnc1)c1cccn2c(=O)c3sccc3nc12	87.0	87.0	82.0	76.0*	86.0	91.0
COC(=O)c1ccc(COc2ccc(/C=C(\C#N)c3nc4ccccc4[nH]3)cc2OC)o1	99.0	101.0	101.0	102.0	98.0	99.0
Cc1sc2ncnc(Sc3ccccc3C(=O)O)c2c1C	124.0*[activator]	137.0*[activator]	134.0*[activator]	145.0*[activator]	132.0*[activator]	122.0*[activator]
COc1ccc2nc(NNC(=O)c3cc(=O)c4ccccc4o3)sc2c1	90.0	86.0	87.0	90.0	84.0	99.0
O=C(COC(=O)c1cc2ccccc2o1)c1ccccc1	99.0	98.0	98.0	102.0	101.0	98.0
O=C(Nc1nnc(-c2ccco2)o1)c1ccc([N+](=O)[O-])s1	95.0	95.0	95.0	96.0	90.0	95.0
O=C(Nc1cccc(-c2nnc(-c3ccco3)o2)c1)c1ccccc1	84.0	83.0	85.0	76.0*	90.0	89.0
SMILES	HRas wt GTP bind	Cdc42 wt GTP	Rab2A wt mod	Rac1 wt modul	Rac1 mut GTP	Rab7 wt GTP bind
NS(=O)(=O)c1ccc(CCN2C(=O)/C(=C\c3ccc(Cl)cc3)SC2=S)cc1	84.0	84.0	82.0	77.0*	85.0	85.0
CC(C)OC(=O)CC1C(=O)NCCN1C(=S)NC(=O)c1ccc(F)cc1 (stereo not drawn)	98.0	100.0	96.0	102.0	94.0	99.0
Cc1cc2ccccn2c1C(=O)c1cc([N+](=O)[O-])cc([N+](=O)[O-])c1	45.0*	42.0*	42.0*	32.0*	37.0*	24.0*
COc1ccc(-c2nnc(SCC(=O)c3cccs3)o2)cc1	42.0*	54.0*	60.0*	58.0*	62.0*	59.0*
COc1cc2[nH]c(=S)nc(NCc3cccs3)c2cc1OC	63.0*	61.0*	66.0*	60.0*	81.0	90.0
Cc1cccc(C(=O)NCC(=O)N2CC(=O)Nc3ccccc32)c1	100.0	101.0	100.0	101.0	96.0	105.0
CC1CC(C)(C)NC(=S)N1CCC(=O)N1CCc2ccccc21 (stereo not drawn)	99.0	99.0	101.0	100.0	98.0	103.0
Cn1nccc1C(=O)Oc1ccc(/C=N/NC(=O)c2ccccc2O)cc1	98.0	93.0	95.0	90.0	92.0	98.0
O=C(O)c1ccccc1COc1ccccc1Cl	108.0	109.0	108.0	119.0	110.0	109.0
Cc1c(C(O)CN2CCN(Cc3ccc4c(c3)OCO4)CC2)c2ccccc2n1C (stereo not drawn)	100.0	100.0	99.0	103.0	99.0	99.0
CN(NC(=O)CN1C(=O)c2ccccc2C1=O)C1=NS(=O)(=O)c2ccccc21	99.0	96.0	96.0	101.0	93.0	103.0
O=C(CSc1ccc2nnc(-c3cccs3)n2n1)N1CCCC1	84.0	82.0	85.0	73.0*	88.0	96.0
N#Cc1c(=O)c2nc(NCCCO)ncc2n2c(=O)c3ccccc3[nH]c12	91.0	84.0	86.0	103.0	93.0	96.0
O=C(CCOc1ccccc1)Nc1nnc(-c2ccc3c(c2)OCCO3)o1	88.0	89.0	90.0	90.0	88.0	99.0
CCn1cc(C(=O)OCC(=O)c2cc(C)n(-c3ccc(OC(F)F)cc3)c2C)c(=O)c2ccc(C)nc21	85.0	79.0*	76.0*	74.0*	78.0*	92.0
Cc1nn(CCc2nn[nH]n2)c2nc(-c3ccc(C4CCCCC4)cc3)cc(C(F)(F)F)c12	82.0	77.0*	81.0	79.0*	78.0*	84.0
Nc1[nH]n2c(=O)cc(-c3ccccc3)nc2c1N=Nc1ccccc1	95.0	95.0	94.0	98.0	94.0	97.0
Cc1ccc(/C=C2\SC(=S)N(Cc3ccccc3)C2=O)o1	89.0	88.0	90.0	89.0	88.0	89.0
Cc1ccc(Oc2ccc(-c3nnc(-c4ccccc4)o3)cc2[N+](=O)[O-])cc1C	99.0	98.0	97.0	102.0	99.0	96.0
Cc1sc2nc3c(SC(C)C(=O)O)cc(C(=O)c4ccccc4O)cn3c(=O)c2c1C (stereo not drawn)	87.0	83.0	85.0	75.0*	86.0	89.0
